Sampled rows, rich in hits. Any-hit rate of the full collection: about 0.58%.
BioA inh: inhibitors of Mycobacterium tuberculosis BioA enzyme. 0.096% of 360,000 active. inhibition, % at 9.99 µM. purified M. tuberculosis BioA enzyme, plate reader; in the data active means inhibition above about 40%
FadD28 FP inh: inhibitors of Mycobacterium tuberculosis FadD28 bisubstrate binding | inhibition, % at 12.5 µM | AID 588549 | FadD28 bisubstrate probe binding, fluorescence polarization | 0.22% of 360,000 active; in the data active means inhibition above about 8.5%, passing the limit was not always enough
Yp Topo-I inh: inhibitors of Yersinia pestis topoisomerase I; Y. pestis Topo-I cleavage product accumulation, plate reader; activity, % at 10 µM; 0.064% of 360,000 active; AID 504884; in the data active means activity above about 50%, passing the limit was not always enough
Vc quorum ag: induces V. cholerae light production without autoinducers. V. cholerae BH1578 lux reporter, luminescence, 6 h. activation, % at 18.7 µM. 0.16% of 350,000 active. AID 588436; in the data active means activation mostly above about 9.7%, no sharp cut-off
TcdB inh: blocks C. difficile toxin B glycohydrolase activity. inhibition, % at 9.99 µM. 0.24% of 350,000 active. AID 652162. P18177. TcdB glycohydrolase enzymatic assay, plate reader; in the data active means inhibition above about 10%
Numbers stand for hits; – = inactive; · = no result given; + = active, no number.

SMILES	BioA inh	FadD28 FP inh	Yp Topo-I inh	Vc quorum ag	TcdB inh
COc1ccc(S(=O)(=O)Nc2ccc3c(c2)C(=O)N([C@H](C)CO)C[C@@H](C)[C@H](CN(C)S(=O)(=O)c2c(C)noc2C)OCCCC[C@@H](C)O3)cc1	–	·	·	·	–
CC(=O)C(Sc1nn(C)c(=S)s1)C(=O)Nc1ccccc1 (stereo not given)	–	–	–	25.0	·
Cc1ccc(SC(C)c2nc(-c3ccccc3)no2)cc1 (stereo not given)	·	–	–	–	·
COc1ccc(S(=O)(=O)N2CCCCCC2)cc1NC(=O)c1ccccc1	–	–	–	–	–
O=C1c2c(O)ccc(O)c2C(=O)c2c(NCCNCCO)ccc(NCCNCCO)c21	–	–	–	–	17
Cc1cc(-c2ccc(Cl)cc2Cl)c(C#N)c(=O)[nH]1	–	–	–	–	–
Cc1ccc(NC(=O)CCCN2C(=O)/C(=C/C=C/c3ccccc3)SC2=S)cc1	–	–	–	–	·
Cc1cccc(NC(=O)Cn2c(=O)n3nc(CCn4nc(C)cc4C)nc3c3ccccc32)c1	–	9.0	–	–	·
C=C(C)COc1ccc(-c2nc(N)ncc2-c2ccc(OC)cc2)c(O)c1	–	·	·	–	·
CNC(=O)C[C@H]1CC[C@H]2[C@@H](COc3ccc(NC(=O)C(C)C)cc3C(=O)N2C)O1	–	·	·	·	·
C[C@H](O)C#Cc1cnc2c(c1)C(=O)N([C@@H](C)CO)C[C@@H](C)[C@H](CN(C)C(=O)c1ccc(F)cc1)O2	–	·	·	·	–
O=C1NC(=S)S/C1=C\C=C\c1ccc([N+](=O)[O-])o1	–	14	–	–	–
Cc1ccc(-n2c(C)cc(/C=C3\SC(=O)NC3=O)c2C)cc1	–	–	–	–	–
O=c1cc(NCc2ccco2)c2ccccc2o1	–	–	–	25.8	·
COc1ccccc1NC(=O)N[C@H]1C=C[C@H](CC(=O)NCc2ccc(Cl)c(Cl)c2)O[C@@H]1CO	–	·	·	·	–
COC(=O)c1ccccc1-c1c2ccc(=N)cc-2oc2cc(N)ccc12	–	128.6	–	–	–
Cc1cnc(C(=O)OCC(=O)Nc2ccc(OCc3ccccc3)cc2)cn1	–	–	–	–	12.6
COc1ccc(NC(=O)Nc2ccc3c(c2)C(=O)N([C@@H](C)CO)C[C@@H](C)[C@H](CN(C)S(=O)(=O)c2ccccc2)OCCCC[C@@H](C)O3)cc1	–	·	·	·	–
O=C(CC(c1ccccc1)c1ccccc1)Nc1ccc(O)cc1	–	–	–	–	13.4
CC(C)(C)OC(=O)NCc1ccc(NC(=O)c2nc[nH]c2C(=O)NCCCNC(=O)c2[nH]cnc2C(=O)Nc2ccc(CNC(=O)OC(C)(C)C)cc2)cc1	–	–	79	–	·
COc1ccc(-c2ccc3c(c2)[C@H]2[C@H](CCN2S(=O)(=O)c2ccc(OC)cc2)[C@H](CO)N3)cc1	–	·	·	·	·
COCCCn1c(SCc2ccc(OC)cc2)nc2cc(OC)c(OC)cc2c1=N	–	20.9	–	–	·
CN(C)c1ccc(Cc2cc3c(O)ccc(O)c3cc(Cc3ccc(N(C)C)cc3)c2=O)cc1	·	11.1	–	–	–
Cc1cc2c(c(=O)n1Cc1ccc3c(c1)OCO3)C(c1cccnc1)C(C#N)=C(N)O2 (stereo not given)	–	–	–	–	·
Cc1c(Nc2cc(=O)oc3ccccc23)c(=O)n(-c2ccccc2)n1C	–	–	–	17	·
SMILES	BioA inh	FadD28 FP inh	Yp Topo-I inh	Vc quorum ag	TcdB inh
CC(C)COC(=O)CNc1n[nH]c(=S)[nH]c1=O	–	–	–	+	–
Cc1ccc(Oc2c(CO)c(-c3ccccc3)nn2C)cc1	·	–	–	–	12
CNC(=O)C1Cc2c(-c3ccccc3Oc3ccccc3)ccnc2O1 (stereo not given)	–	–	–	–	13
COc1cccc(CN2CC3(CCN(Cc4ccccn4)CC3)c3c([nH]c4cc(OC)ccc34)[C@@H]2CO)c1	·	·	·	·	–
CCC(=O)N1[C@@H](CO)[C@@H](c2ccc(-c3ccccc3C)cc2)C12CN(C(C)=O)C2	·	·	·	·	–
O=C(O)C(Cc1ccccc1)N1C(=O)/C(=C/C=C/c2ccco2)SC1=S (stereo not given)	–	39	–	–	–
Cc1cc(C)c(NS(=O)(=O)c2cccc3cccnc23)c(C)c1	–	–	–	–	14
COc1ccc(NC(=O)NC[C@H]2CC[C@H]3[C@H](CN3Cc3ccccc3C(=O)O)O2)cc1	·	·	·	·	–
S=c1nc(-c2cccc(Cl)c2)[nH][nH]1	·	–	–	–	14.2
O=C(C[C@H]1C=C[C@H](NC(=O)Nc2cc(F)ccc2F)[C@@H](CO)O1)NCCCN1CCOCC1	–	·	·	·	–
CN1c2ccc(-c3ccccc3)cc2[C@H]2[C@H](CCN2C(=O)CN2CCOCC2)[C@H]1CO	–	·	·	·	14
COCC(=O)N1CC2(C1)[C@@H](c1ccccc1)[C@@H](CO)N2C(=O)c1ccccc1	·	·	·	·	–
COc1ccc(NC(=O)Cn2cnc3sc(C)c(S(=O)(=O)N4CCOCC4)c3c2=O)c(OC)c1	–	–	–	–	15
COc1cccc(Oc2ccc3nnc(C(F)(F)F)n3n2)c1	·	–	–	–	11
Cc1ccc(CNC(=O)Nc2cccc(C)c2)cc1	·	–	–	–	11
CCCCNC(=O)C1CCN(S(=O)(=O)c2c(C)noc2/C=C\c2ccc(OC)cc2)CC1	–	–	–	–	85
